Out of some 360,000 compounds screened, about 11,000 (3.1%) were called active. The sample holds actives, similar compounds and a random draw of the others, so the mix is not that of the screen. A number with no mark means an inactive call. Rule as the data show it: active = activity change below about -30%; inactive = the rest.
% is scaled to controls: 0 for no effect and ±100 for the full control effect.

The target in this assay is D(1A) dopamine receptor (Homo sapiens) (UniProt P21728). As to the kind of experiment: Antagonist of Human D 1 Dopamine Receptor: qHTS. The note with it: HEK293 TREx D1 cells, calcium flux, dopamine EC80; at 10 µM; stronger effect = lower value. A digest of the protocol: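 Antagonism measured as reduced calcium response to an EC80 dopamine addition following 180 s compound pre-read; cells were inducible HEK293 Trex D1 plated overnight at 30 C, read kinetically at 1 cycle/sec.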
D(1A) dopamine receptor (Homo sapiens), sequence (P21728 whole entry, looked up): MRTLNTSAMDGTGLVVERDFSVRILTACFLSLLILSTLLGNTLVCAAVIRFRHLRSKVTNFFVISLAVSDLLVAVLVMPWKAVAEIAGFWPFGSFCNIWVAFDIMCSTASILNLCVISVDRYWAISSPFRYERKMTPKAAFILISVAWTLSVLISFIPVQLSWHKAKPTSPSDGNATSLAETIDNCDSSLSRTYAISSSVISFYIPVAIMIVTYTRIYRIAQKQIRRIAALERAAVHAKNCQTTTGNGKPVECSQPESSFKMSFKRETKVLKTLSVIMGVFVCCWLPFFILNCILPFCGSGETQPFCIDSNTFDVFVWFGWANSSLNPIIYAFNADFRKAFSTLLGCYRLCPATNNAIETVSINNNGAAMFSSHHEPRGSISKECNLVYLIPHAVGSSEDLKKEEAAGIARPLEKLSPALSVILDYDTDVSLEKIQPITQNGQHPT
Background: qHTS replaces the single test concentration by a dilution series.
Consider `CCOC(=O)NNc1cc(C(F)(F)F)ccn1`, for which the activity change, negative = inhibition was -4.5%.

On to `O=C(Nc1ccc(Br)cc1)c1cc2nc(-c3ccccc3)cc(-c3ccccc3)n2n1`, for which the activity change, negative = inhibition was -10.1%.

As for `COc1ccc(CNC(=O)c2ccc(NC(=O)N3CC4CCCN4c4ccccc43)cc2)cc1` (configuration not stated), the activity change, negative = inhibition is 40.5%.

As to `CCOC(=O)c1ccc(NC(=O)C2CC(=O)NC(=Nc3ccc(C)c(C)c3)S2)cc1` (configuration not stated), the activity change, negative = inhibition was -1.43%.

As to `O=[N+]([O-])c1cccc(S(=O)(=O)NCc2ccccn2)c1`, the activity change, negative = inhibition is 8.53%.

As to `Cc1ccc(Cc2nc3ccccc3nc2SCC(=O)Nc2cccc(C(F)(F)F)c2)cc1`, the activity change, negative = inhibition is -11.6%.

`CCOC(=O)CN(C)Cc1c[nH]c2ccccc12`: the activity change, negative = inhibition was 0.896%.

In the case of `COc1ccc2c(c1)Cc1sc(NC(=O)c3ccccc3Br)nc1-2`, the activity change, negative = inhibition is 6.21%.

For `CCC(=O)N1CCc2cc(S(=O)(=O)NC(Cc3ccccc3)C(=O)NCc3ccccc3)ccc21` (configuration not stated), the activity change, negative = inhibition is -62% (active).

In the case of `COCCN(Cc1ccccc1)C(=O)Cc1ccc(S(=O)(=O)N2CCOCC2)s1`, the activity change, negative = inhibition is -46% (active).

In the case of `N/C(=N\S(=O)(=O)c1ccc(Cl)cc1)N1CCOCC1`, the activity change, negative = inhibition was -7.63%.

Regarding `Cc1cccc(NC(=S)NCCc2ccc(F)cc2)c1C`, the activity change, negative = inhibition is -6.25%.

For `CCc1ccc(C(=O)COC(=O)c2ccco2)cc1`, the activity change, negative = inhibition was 3.84%.

Consider `O=C(Cn1cnc2c(oc3ccccc32)c1=O)Nc1ccc(OC(F)(F)F)cc1`, for which the activity change, negative = inhibition is 17.3%.

As for `COc1ccc(CCNC(=O)Cn2c(=O)n(-c3ccccc3)c(=O)c3c(C)c(C)sc32)cc1OC`, the activity change, negative = inhibition is 2.12%.

For `COC(=O)c1ccccc1NC(=O)CSc1nnnn1C`, the activity change, negative = inhibition was -7.79%.

Take `OCCC1CN(Cc2cccc(O)c2)CCN1CCc1ccccc1` (configuration not stated): the activity change, negative = inhibition is -42.3% (active).

`CCC(=O)OCc1c(C(F)(F)F)nn(C)c1Oc1cccc(C(F)(F)F)c1`: the activity change, negative = inhibition was -39.6% (active).

As to `Cc1ccc(Cn2ncc3c4sc(C)cc4n(C)c3c2=O)c(C)c1`, the activity change, negative = inhibition is 7.1%.

As to `O=C(NCc1ccccc1)c1ccc(CNc2c(N3CCCC3)c(=O)c2=O)cc1`, the activity change, negative = inhibition was -9.38%.

Turning to `COc1cccc(-n2cc(C(=O)NCc3cccc(Cl)c3)c3ccccc3c2=O)c1`, the activity change, negative = inhibition was -9.19%.

`Cc1ccc2ncc(C(=O)Nc3ccc(OC(F)(F)F)cc3)c(=O)n2c1`: the activity change, negative = inhibition is 0.312%.

As for `Cc1cc(-c2ccc(S(=O)(=O)N3CCN(c4cccc(C(F)(F)F)c4)CC3)s2)on1`, the activity change, negative = inhibition was -24.5%.

With `CN(C)c1ccc(/C=C/C(=O)c2ccc(O)cc2)cc1[N+](=O)[O-]`, the activity change, negative = inhibition is -31.2% (active).

Turning to `CN(Cc1ccccc1)C(=O)c1ccc(COc2ccccc2)cc1`, the activity change, negative = inhibition was -60.8% (active).

Regarding `COc1cc2ccccc2cc1C(=O)Nc1ccc(S(=O)(=O)Nc2cc(C)on2)cc1`, the activity change, negative = inhibition is 7.39%.

Take `O=C(Cc1ccc(Cl)cc1)Nc1ccc2nn(-c3ccc(Cl)cc3)nc2c1`: the activity change, negative = inhibition is -2.04%.

For `CCn1cc2nc(SCc3ccccc3Cl)n(CCc3ccccc3)c(=O)c2n1`, the activity change, negative = inhibition is 19.6%.

As to `CC(C)c1ccc(NC(=O)c2ccc(Cn3nc(N4CCN(c5ccccc5)CC4)ccc3=O)o2)cc1`, the activity change, negative = inhibition is -6.07%.

As for `CCCCN(C)c1nnc(NC(=O)Nc2ccc(Br)c(C)c2)s1`, the activity change, negative = inhibition was 13.7%.

Turning to `COc1cccc(COC(=O)C2CCN(S(=O)(=O)c3ccc(Cl)cc3)CC2)c1OC`, the activity change, negative = inhibition was -32.8% (active).

In the case of `COc1cc(OC)c(-n2cc(-c3ccc(Cl)cc3)[nH]c2=O)cc1Cl`, the activity change, negative = inhibition is -36.2% (active).

For the compound `Cc1nn(C(C)C(=O)Nc2ccc(C(C)C)cc2)c(=O)c2c1sc1ccccc12` (configuration not stated), the activity change, negative = inhibition was -14.9%.

Turning to `CCOc1ccc(S(=O)(=O)c2cn(Cc3ccc(OC)cc3)c3ccc(F)cc3c2=O)cc1`, the activity change, negative = inhibition was -3.59%.

With `CCOc1ccc(NC(=O)c2c(NC(=O)Cc3ccccc3)sc3c2CCC(C)C3)cc1` (configuration not stated), the activity change, negative = inhibition is 11.2%.

As to `O=[N+]([O-])c1cc(-c2nc(-c3ccccc3)no2)ccc1NCc1ccco1`, the activity change, negative = inhibition was -9.94%.

With `CCOC(=O)c1ccc(NC(=O)CC2C(=O)N(c3ccccc3)C(=O)N2Cc2cccs2)cc1` (configuration not stated), the activity change, negative = inhibition is -10.5%.

Consider `CC(C)(C)OC(=O)N1CCC(c2c(C(=O)Nc3ccc4c(c3)OCO4)cnn2-c2ccccc2)CC1`, for which the activity change, negative = inhibition is 1.48%.

With `CCOc1ccccc1NC(=O)Cn1c(=O)n(Cc2ccccc2)c(=O)c2c(C)c(C(=O)N(C)C)sc21`, the activity change, negative = inhibition was -72.6% (active).

For the compound `Cc1ccc(S(=O)(=O)Nc2ccc3ncccc3c2)cc1`, the activity change, negative = inhibition was -37.6% (active).

For `Cc1cc(C)cc(NC(=O)CCS(=O)(=O)c2cc3c4c(c2)CCN4C(=O)CC3)c1`, the activity change, negative = inhibition was 20.6%.

As to `CC(=O)N1c2ccccc2CC1C(=O)N1CCN(c2ccc(F)cc2)CC1` (configuration not stated), the activity change, negative = inhibition was 9.38%.

Turning to `CCOC(=O)c1ccccc1NC(=O)CCc1c(C)nc2c(c1C)c(=O)n(C)c(=O)n2C`, the activity change, negative = inhibition was 4.81%.

As to `CCOC(=O)N1CCc2c(sc3c2C(=O)NC(c2ccccc2F)N3)C1` (configuration not stated), the activity change, negative = inhibition is 4.82%.

With `O=C(CSc1ccccc1)Nc1cccc(S(=O)(=O)N2CCOCC2)c1`, the activity change, negative = inhibition was -24.4%.

`COc1cc(C(=O)Nc2ccc(OCc3cc(=O)n4cc(C)sc4n3)cc2)cc(OC)c1OC`: the activity change, negative = inhibition was -16.6%.

On to `CC(C)CNC(=S)Nc1ccc(F)cc1`, for which the activity change, negative = inhibition was 12.4%.

For `Cc1ccc(NC(=O)Nc2ccccc2)c(Br)c1`, the activity change, negative = inhibition is -35.1% (active).

As to `Cc1cc(C)cc(NC(=O)CSc2oc(-c3ccccc3)nc2S(=O)(=O)c2ccc(Cl)cc2)c1`, the activity change, negative = inhibition is -12.1%.

Consider `COc1ccc(C(=O)COC(=O)c2ccc([N+](=O)[O-])s2)cc1OC`, for which the activity change, negative = inhibition was 3.97%.

In the case of `COC(=O)[C@H](CC(C)C)NC(=O)N1CCCCC1C` (some centres not stated), the activity change, negative = inhibition was -78.1% (active).

Consider `Cc1ccc(C)c(Cn2c(C)c(CNCc3ccc(F)cc3)c(C(=O)O)c2C)c1`, for which the activity change, negative = inhibition was -10.2%.

As for `Cc1cccc(NC(c2cccc(F)c2)c2ccc3ccc(C)nc3c2O)n1` (configuration not stated), the activity change, negative = inhibition is -16.7%.

For the compound `CC(C)Cn1c(-c2ccc(S(=O)(=O)N3CCOCC3)cc2)csc1=Nc1cc(Cl)ccc1Cl`, the activity change, negative = inhibition was -0.499%.

Regarding `CCC(=O)N(Cc1ccccc1)c1ccccn1`, the activity change, negative = inhibition was -9.42%.

With `CCOC(=O)c1ccc(NC(=O)CCS(=O)(=O)c2ccc(C)cc2)cc1`, the activity change, negative = inhibition is 2.9%.

`COc1ccc(Cl)cc1NC(=O)NC(C)C(C)(C)C` (configuration not stated): the activity change, negative = inhibition was -26.1%.

The values are drawn from PubChem BioAssay AID504652 (National Center for Advancing Translational Sciences (NCATS), 2011).
